AMA1 RON2 block: disrupts binding of P. falciparum AMA1 to RON2; AlphaScreen AMA1-biotinylated RON2 peptide binding; Potency, µM (highest dose often 58.2 µM), for the others: at the top dose activity change, negative = inhibition, usual class: inhibitors; 0.2% of 360,000 active;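 further: 0% = vehicle wells and -100% = peptide control; nearly all actives have a fitted effect of over 45% in size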
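AMA1 (3D7) with his tag at 25 nM final met compounds first, then biotinylated RON2 peptide at 25 nM; detection used donor plus acceptor beads, 10 µg/mL apiece, read by AlphaScreen after 30 min at room temperature.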
HCV inh: HCV inhibition; Huh7.5.1 HCVcc-Cre infection, luciferase reporter, 44 h; Potency, µM (highest dose often 41.8 µM), inactives show at the top dose activity change, negative = inhibition, actives largely listed as inhibitors; 3.4% of 340,000 active; further: on the % scale 0 is the no-effect control and ±100 the full control effect
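Cells (1,000/well) were plated 4 h before compound, then infected with HCVcc-Cre virus (~0.5 moi). After 44 h further culture, infection was read as luciferase luminescence following a 15 min substrate incubation at room temperature.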
Pf growth 96h: P. falciparum growth inhibition at 96 hour, primary screen for plastid delayed-death inhibitors; P. falciparum luciferase reporter growth, 96 h; Potency, µM (doses to about 28.7 µM), without a hit: top-dose activity change, negative = inhibition, usual class: inhibitors; 6.9% of 320,000 active; further: on the % scale 0 is the no-effect control and ±100 the full control effect
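P. falciparum expressing integrated firefly luciferase, in erythrocytes at 2% hematocrit, 0.05% parasitemia, incubated with compounds 96 h at 37 C, 5% CO2. Growth inhibition read as loss of luminescence; two-generation exposure targets delayed-death apicoplast inhibitors.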
SARS PLpro yeast: blocks SARS-CoV papain-like protease in a yeast assay; 0.19% of 330,000 active; Potency, µM (highest dose often 32.9 µM), inactives show at the top dose activity, positive = growth rescue, hits mostly activators; S. cerevisiae expressing SARS-CoV PLpro, growth rescue; calls by dose curve; further: 0% is about no effect; nearly all actives have a fitted effect of over 55% in size
NS1 function inh: inhibitors of influenza NS1 protein function; Potency, µM (titrated, usually from 46.1 µM), for inactives: at the highest dose activity, positive = more growth; 0.4% of 270,000 active; AID 2326; calls by dose curve; further: actives are rising curves; nearly all actives have a fitted effect of over 50% in size
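OD600 was taken as the measure of yeast growth restored by compound in an NS1-expressing S. cerevisiae strain. Cells had been washed out of glucose medium and diluted 1:100 into galactose -URA medium, pH 6.0.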
Pf growth 48h: P. falciparum growth inhibition at 48 hours (one generation). P. falciparum luciferase growth in erythrocytes, 48 h. Potency, µM (highest dose often 28.7 µM), inactives show at the highest dose activity change, negative = inhibition, actives largely listed as inhibitors. 5.9% of 310,000 active; further: on the % scale 0 is the no-effect control and ±100 the full control effect
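First compound was added to culture medium, then infected red cells at 0.1% parasitemia and 2% hematocrit (final). After incubation at 37 C under 5% CO2, luciferase detection reagent was dispensed and light output recorded.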
An asterisk follows results filed as active. This is a sample that favours compounds with a hit; in the whole collection about 12% have one here. Unless noted, the call rests on the fitted dose curve; in most records, active means well fitted curve in the direction sought with a large enough effect; inconclusive means small, poorly fitted or top-dose-only effect, or another doubt; inactive means no such curve, though single readings can be large; an effect the other way counts as inactive or inconclusive. Potency means the concentration at half of the fitted maximal effect.

How did Cc1ccc2[nH]c3c(=O)n(CC(=O)Nc4ccccc4N4CCN(C)CC4)ncc3c2c1 do in these assays?
AMA1 RON2 block: 7%; HCV inh: inconclusive; Pf growth 96h: inconclusive; SARS PLpro yeast: 1%; NS1 function inh: 8%; Pf growth 48h: inconclusive

How did COc1ccc(OC)c(NC(=O)CCOc2cccc(C)c2)c1 do in these assays?
AMA1 RON2 block: -16%; HCV inh: 11µM*; Pf growth 96h: 1%; SARS PLpro yeast: -7%; NS1 function inh: -34%; Pf growth 48h: -8%

Results for COc1cccc(CNC(=O)C(c2ccc(Cl)cc2)C(C)C)c1 (stereo not drawn) ?
AMA1 RON2 block: 2%; HCV inh: 14%; Pf growth 96h: 6.6µM*; SARS PLpro yeast: 11%; NS1 function inh: 7%; Pf growth 48h: 9.3µM*

Results for O=c1[nH]c(C2CCN(S(=O)(=O)Cc3ccccc3)CC2)nc2c1nnn2Cc1cccc(Cl)c1 ?
AMA1 RON2 block: -14%; HCV inh: 19%; Pf growth 96h: 44%; SARS PLpro yeast: 0%; NS1 function inh: 11%; Pf growth 48h: inconclusive

Results for CCN1CCN(Cc2ccc(C(=O)Nc3ccc(C)c(NCc4cnc(NC(=O)OC)cn4)c3)cc2C(F)(F)F)CC1 ?
AMA1 RON2 block: -19%; HCV inh: inconclusive; Pf growth 96h: 0.37µM*; SARS PLpro yeast: -6%; NS1 function inh: -3%; Pf growth 48h: inconclusive

Results for CC(C)COc1ccc(C(=O)Nc2scc(-c3ccc(Cl)cc3Cl)c2C(N)=O)cc1 ?
AMA1 RON2 block: -1%; HCV inh: 13µM*; Pf growth 96h: inconclusive; SARS PLpro yeast: -5%; NS1 function inh: 22%; Pf growth 48h: 3.3µM*

How did CC(C)(C)[C@H]1CCC(=O)N([C@H](CSc2ccccc2)Cc2ccccc2)CC1 do in these assays?
AMA1 RON2 block: -4%; HCV inh: -29%; Pf growth 96h: inconclusive; SARS PLpro yeast: -2%; NS1 function inh: 21%; Pf growth 48h: inconclusive

Results for c1coc(-c2ccnc3ncnn23)c1 ?
AMA1 RON2 block: 0%; HCV inh: 25%; Pf growth 96h: 11%; SARS PLpro yeast: -1%; Pf growth 48h: -12%

How did COc1cccc(Cn2cnc3c(NS(=O)(=O)c4cccc(Cl)c4Cl)c(C)c(C)cc32)c1 do in these assays?
AMA1 RON2 block: -15%; HCV inh: 13µM*; Pf growth 96h: inconclusive; SARS PLpro yeast: 2%; NS1 function inh: 25%; Pf growth 48h: inconclusive

How did COc1ccc(OC)c(C2CC(=O)N3CN(c4ccccc4)CSC3=C2C#N)c1 (stereo not drawn) do in these assays?
AMA1 RON2 block: 15%; HCV inh: 3%; Pf growth 96h: inconclusive; SARS PLpro yeast: 3%; NS1 function inh: -43%

What do the screens show for `CCc1ccc(NC(=O)CSc2nc(-c3ccc(C)cc3)nc3c2Cc2c(CO)cnc(C)c2O3)cc1`?
Pf growth 96h: -6%; SARS PLpro yeast: -6%; Pf growth 48h: 3%

What do the screens show for `COc1ccc(C2c3c(-c4ccccc4O)n[nH]c3C(=O)N2Cc2ccco2)cc1` (stereo not drawn)?
AMA1 RON2 block: 49%; HCV inh: -26%; Pf growth 96h: 9.3µM*; SARS PLpro yeast: 3%; NS1 function inh: 3%; Pf growth 48h: inconclusive

Results for NC(=O)c1nsc(C(=O)N(c2ccc3c(c2)OCCO3)C(C(=O)NCC2CCCO2)c2ccc(F)cc2)c1N (stereo not drawn) ?
AMA1 RON2 block: -23%; HCV inh: inconclusive; Pf growth 96h: -3%; SARS PLpro yeast: 2%; NS1 function inh: 16%; Pf growth 48h: inconclusive

How did COc1ccc(CN(C)CC(O)COC(c2ccccc2)c2ccccc2)c(OC)c1OC (stereo not drawn) do in these assays?
AMA1 RON2 block: 0%; HCV inh: 16µM*; Pf growth 96h: inconclusive; SARS PLpro yeast: 6%; NS1 function inh: -15%; Pf growth 48h: 10µM*

Results for CSc1ccc(S(=O)(=O)N2CCC(C(=O)NC3CC3)CC2)cc1 ?
AMA1 RON2 block: 11%; HCV inh: 7%; Pf growth 96h: -9%; SARS PLpro yeast: 1%; NS1 function inh: -2%; Pf growth 48h: 4.1µM*

What do the screens show for `CC1(C)CC(N2CCN(Cc3ccccc3)CC2)=CC(=[N+]2CCCCC2)C1`?
AMA1 RON2 block: -26%; HCV inh: inconclusive; Pf growth 96h: 0.52µM*; SARS PLpro yeast: 1%; NS1 function inh: -6%; Pf growth 48h: 0.83µM*

Results for CC1CN(C(=S)Nc2ccccc2C(F)(F)F)CC(C)O1 (stereo not drawn) ?
AMA1 RON2 block: 13%; HCV inh: inconclusive; Pf growth 96h: 75%; SARS PLpro yeast: -4%; NS1 function inh: -9%; Pf growth 48h: -18%

Results for Cc1ccc(-c2csc(N3CCN(c4cc5c(cc4Cl)nc(-c4ccncc4)n5CCN4CCCCC4)CC3)n2)cc1 ?
AMA1 RON2 block: 0%; HCV inh: -17%; Pf growth 96h: 3.3µM*; SARS PLpro yeast: -16%; NS1 function inh: -7%; Pf growth 48h: inconclusive

What do the screens show for `O=C(CSc1ncnc2c1nnn2Cc1ccccc1F)NCC1CCCO1` (stereo not drawn)?
AMA1 RON2 block: 9%; HCV inh: 2%; Pf growth 96h: inconclusive; SARS PLpro yeast: -2%; NS1 function inh: -8%; Pf growth 48h: 15µM*

Results for CCOC(=O)Nc1ccc(S(=O)(=O)Nn2cnnc2)cc1 ?
AMA1 RON2 block: 2%; HCV inh: 17%; Pf growth 96h: -1%; SARS PLpro yeast: 22µM*; NS1 function inh: inconclusive; Pf growth 48h: -10%

Results for CC(C)N1CCN(S(=O)(=O)c2ccccc2)CC1 ?
AMA1 RON2 block: inconclusive; HCV inh: 10%; Pf growth 96h: 13%; SARS PLpro yeast: -4%; NS1 function inh: 9%; Pf growth 48h: 12%

What do the screens show for `CCN1CCCC1CNCc1ccccc1OCc1ccc(F)cc1` (stereo not drawn)?
AMA1 RON2 block: 11%; HCV inh: inconclusive; SARS PLpro yeast: -3%; NS1 function inh: 2%; Pf growth 48h: 10µM*

How did COC(=O)[C@]1(C)N[C@H](CN(C)C(=O)c2ccccc2)[C@@H]2C(=O)N(C)C(=O)[C@@H]21 do in these assays?
AMA1 RON2 block: 11%; HCV inh: 4µM*; SARS PLpro yeast: -1%

What do the screens show for `COC(=O)c1c(-c2c(Cl)cccc2Cl)noc1NC(=O)NN1CCOCC1`?
AMA1 RON2 block: 3%; HCV inh: -3%; Pf growth 96h: 1.3µM*; SARS PLpro yeast: 2%; NS1 function inh: 2%; Pf growth 48h: 13µM*

Compound activity: PubChem, National Center for Advancing Translational Sciences (NCATS)
